Source: PubChem BioAssay AID652039 (The Scripps Research Institute Molecular Screening Center, 2013)
Several values for one entry are separate records, joined by “and”; a condition that tells them apart may be missing. Equal entries are not always repeated. Among all 370,000 compounds or so, about 3,300 (0.89%) were called active. The entries come from a sample that favours actives as a whole. Values without a mark were called inactive.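 The calls were made as follows: active = activation above the mean of all tested compounds plus 3 SD, computed per campaign excluding outliers beyond control limits (cut at about 13% in these data); inactive = the rest.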

target: Kallikrein-7 (Homo sapiens) (UniProt P49862); experiment: proKLK7 zymogen activators, primary screen, biochemical, fluorescence intensity (AID 652039); conditions: purified proKLK7, EDANS-DABCYL substrate fluorescence; at 7 µM; hits give high values; 100% is mature enzyme control, 0% vehicle
Sequence (P49862 whole entry, looked up): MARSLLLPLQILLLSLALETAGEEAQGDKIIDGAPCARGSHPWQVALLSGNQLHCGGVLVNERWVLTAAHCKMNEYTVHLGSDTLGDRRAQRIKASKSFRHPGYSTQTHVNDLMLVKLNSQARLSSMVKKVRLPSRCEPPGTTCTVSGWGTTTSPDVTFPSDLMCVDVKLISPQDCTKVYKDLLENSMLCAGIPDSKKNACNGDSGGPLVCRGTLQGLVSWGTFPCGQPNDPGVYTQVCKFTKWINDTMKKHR

| Structure (SMILES) | activation |
| --- | --- |
| O=C(/C=C/c1ccc2c(c1)OCCO2)c1ccc(O)cc1 | 17.6% (active) |
| COc1ccc2c3c(c(=O)oc2c1OCC(=O)C(C)(C)C)CCCC3 | 2.75% |
| CCC(C)[C@@H](C(=O)OC)N(CCc1cn(Cc2ccccc2)nn1)S(=O)(=O)c1ccccc1Br (some centres not stated) | 0.31% |
| Nc1[nH]c(/C=C2/CCCCC2n2[nH]c(=O)n(-c3ccccc3)c2=O)c(Cc2ccccc2)[n+]1Cc1ccccc1 (configuration not stated) | -0.08% |
| Clc1cccc(Cl)c1OCCOCCNCc1ccccc1 | -0.51% |
| CCOc1ccc(NC(=O)COc2ccc(S(=O)(=O)N3CCCC3)cc2)cc1 | 0.16% |
| CCCCN(CCCC)CC(O)Cn1c2ccccc2c(=O)c2ccccc21 (configuration not stated) | 22.1% (active) |
| COc1cc2[nH]c(=O)n(CCC(=O)NC3CCN(Cc4ccccc4)CC3)c(=O)c2cc1OC | -1.29% |
| C#CCN([C@H](C(=O)OC)C(C)CC)S(=O)(=O)c1ccccc1Br (some centres not stated) | 0.19% |
| Cc1[nH]c(=O)c(C(=O)/C=C/c2ccccc2)c2c1CCCC2 | -0.01% |
| CCCCCC(=O)Nc1ccc(S(=O)(=O)Nc2ccc(Cl)nn2)cc1 | -0.08% |
| CC(=O)N1C(=O)C2(Nc3ccccc3N2)c2ccccc21 | -5.83% |
| Nc1nc2cc(Cl)ccc2n1N | 0.42% |
| CCOc1ccc(-n2c(SCC(=O)Nc3cc(C)c(NC(=O)c4ccccc4)cc3OC)nnc2-c2cccs2)cc1 | 13.4% (active) |
| CC(c1c[nH]c2ccccc12)c1c(-c2ccccc2)n(C)c2ccccc12 (configuration not stated) | -7.26% |
| CCC(c1nnnn1Cc1ccco1)N(Cc1cc2cc(OC)ccc2[nH]c1=O)C1CCCCC1 (configuration not stated) | 1.29% |
| C/C(=C\c1ccccc1)C1NC(=O)c2c(sc3c2CCCC3)N1 (configuration not stated) | 12.6% (active) |
| O=C(CCl)NC1CCCCN(Cc2cccc(C(F)(F)F)c2)C1=O (configuration not stated) | -0.51% |
| Cc1cc(C)c2nc3nc(C)cc(C)c3c(N)c2c1 | 52.6% (active) |
| COC(=O)c1ccccc1-n1cc(COC(=O)NCCc2ccccc2)nn1 | -0.71% |
| Cc1ccc(C(=O)N(Cc2ccccn2)CC2CCCO2)cc1 (configuration not stated) | -0.88% |
| CCOc1ccc(N2C(=O)CC(N(CCc3ccc(OC)c(OC)c3)C(=S)Nc3ccccc3)C2=O)cc1 (configuration not stated) | 0.29% and 0.35% |
| COc1ccccc1NC(=O)C1=C(C)Nc2nnnn2C1c1cccc(Br)c1 (configuration not stated) | 0.58% |
| O=C(CSc1nc2ccccc2n1Cc1ccccc1)NNC(=S)Nc1ccccc1 | -0.17% |
| O=C(NCCc1c[nH]c2ccccc12)OCc1cn(-c2c(F)cccc2F)nn1 | 0.33% |
| Cc1ccccc1N1CCN(C2CCCN(C(=O)c3cn4c(C)cccc4n3)C2)CC1 (configuration not stated) | 0.45% |

| Structure (SMILES) | activation |
| --- | --- |
| Cc1nn(Cc2ccccc2)c(C)c1C(=O)NCCCN1CCCC1=O | -0.1% |
| COc1cccc(/C=C/C(=O)Nc2ccc3c(c2)OCCO3)c1 | -0.23% |
| C=CCN1C(C(=O)OC)CN(Cc2cn(Cc3ccccc3)nn2)CCS1(=O)=O (configuration not stated) | 0.39% |
| Cc1cccc(NC(=O)c2ccc3c(=O)n(CC4CCCO4)c(=S)[nH]c3c2)c1 (configuration not stated) | -0.97% |
| CC(=O)c1ccc(NC(=O)CSc2nc3ccccc3c(=O)n2CCCN2CCOCC2)cc1 | 0.28% |
| Cc1ccc(-n2c(SCC(=O)Nc3cccc4ccccc34)nnc2-c2ccco2)cc1 | -0.44% |
| CCOc1ccccc1NC(=O)NC1CCCCCCC1 | 0.05% |
| COc1ccc(C(=O)OCCN2CCN(C3CN(Cc4cn(Cc5ccccc5F)nn4)S(=O)(=O)C3)CC2)cc1OC (configuration not stated) | 0% |
| COC(=O)C1=C(C)N(C)C(=S)NC1c1cc(OC)ccc1OC (configuration not stated) | 0.24% |
| COc1ccc(CSc2nnc(SCC(=O)Nc3ccccc3C(F)(F)F)s2)cc1 | 0.45% |
| CCN1CCc2c(C#N)c(NCc3ccccc3)nc(NCCO)c2C1 | 14.3% (active) |
| Cc1ccc(OCc2nnc(SC/C=C/c3ccccc3)n2Cc2ccco2)cc1 | 0.81% |
| CC(=O)Nc1nc(C)c(-c2csc(Nc3ccc(S(N)(=O)=O)cc3)n2)s1 | 118% (active) |
| O=C1NC(c2cccc(Cl)c2)Nc2ccccc21 (configuration not stated) | 13.9% (active) |
| CCC(=O)Nc1ccc2nn(-c3ccc(F)cc3)nc2c1 | 7.33% |
| CC1CCCN(c2cccc3c2S(=O)(=O)N(Cc2ccc(F)cc2)[C@@H](C)[C@H](c2ccccc2)O3)C1 (some centres not stated) | -0.65% |
| C=C(C)C1CC23C(=O)C4(C(=O)c5ccccc5)C[C@@]5(C)CCC(CC2C1(C)C)(C4=O)C35OC (some centres not stated) | -0.91% |
| O=C(CCCCCN1C(=O)C2C3C=CC(C3)C2C1=O)Nc1ccccn1 (configuration not stated) | 0.09% |
| Cc1cc2nc3c(=O)[nH]c(=O)nc-3n(C[C@H](O)[C@H](O)[C@H](O)CO)c2cc1C | -49.4% |
| COc1cccc(NC(=O)COc2cc(C)cc3oc(=O)cc(C)c23)c1 | -0.24% |
| Cc1ccc(Cn2cc(CN3[C@@H](CC(C)C)COc4ccc(Cl)cc4S3(=O)=O)nn2)cc1 | 0.91% |
| O=C1c2ccccc2NC(c2ccccn2)N1NS(=O)(=O)c1ccccc1 (configuration not stated) | 10.7% |
| Cc1nc(Nc2ccc(S(=O)(=O)N3CCCC3)cc2)c2nnn(Cc3ccccc3)c2n1 | -0.11% |
| COc1cc(Cn2c3ccc(NC(=O)CC(C)c4ccccc4)cc3c(=O)n2C)ccc1F (configuration not stated) | 2.56% |
| CC(CCN1CCC(C(O)(c2ccccc2)c2ccccc2)CC1)Oc1ccc(Cl)cc1 (configuration not stated) | -0.05% |
| COc1ccc(/C=C2\CC3(OC(C)=O)CCCN2C3)cc1 (configuration not stated) | 0.04% |
